Laboratory results from PubChem BioAssay AID588493 (Sanford-Burnham Center for Chemical Genomics, 2011).
About 2,100 (0.58%) of roughly 360,000 compounds were called active.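 Rule for the calls: active = inhibition at 20 µM, scaled to each plate's controls, above about 33% (limit read from the data); inactive = the rest.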 Shown is part of a subset that was picked to be rich in actives.

Biological target: 26S proteasome non-ATPase regulatory subunit 14 (Homo sapiens) (UniProt O00487)
Test: Rpn11 (PSMD14) deubiquitinase inhibitors, primary screen, biochemical, fluorescence polarization, uHTS (AID 588493)
Details: human 26S proteasome, Ub4-pepOG fluorescence polarization; at 20 µM; hits give high values; 20S core pre-blocked with epoxomicin

Sequence of 26S proteasome non-ATPase regulatory subunit 14 (Homo sapiens) (O00487 whole entry, looked up): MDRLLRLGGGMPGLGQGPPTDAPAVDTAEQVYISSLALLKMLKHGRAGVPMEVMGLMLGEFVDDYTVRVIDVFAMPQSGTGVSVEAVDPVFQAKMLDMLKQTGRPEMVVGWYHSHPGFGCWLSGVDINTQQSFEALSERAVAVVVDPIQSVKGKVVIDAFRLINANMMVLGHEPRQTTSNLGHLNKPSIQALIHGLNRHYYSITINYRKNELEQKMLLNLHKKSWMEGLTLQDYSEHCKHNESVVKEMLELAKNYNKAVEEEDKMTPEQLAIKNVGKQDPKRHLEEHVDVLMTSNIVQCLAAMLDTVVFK

| Compound | inhibition |
| --- | --- |
| COCCCNC(=S)NCCNc1nc2cc(C)c(C)cc2cc1C#N | -1.6% (inactive) |
| O=C(c1ccc2c(c1)N(Cc1ccc(F)cc1)C(=O)CS2)N1CCOCC1 | 1.1% (inactive) |
| COc1cccc(CN2C(=O)CCC2(C)C(=O)NC2CCCCCC2)c1 (stereo not given) | 3.5% (inactive) |
| COc1ccc(CCNC(=O)COc2cc(C)cc3oc(=O)c(C)c(C)c23)cc1OC | 0% (inactive) |
| Cc1c(CCC(=O)N[C@@H](CC(C)C)C(=O)O)c(=O)oc2c(C)c3oc4c(c3cc12)CCCC4 | -8.5% (inactive) |
| COCCCNC(=S)N1CCN(c2nc(-c3cccc(OC)c3)cs2)CC1 | 5.4% (inactive) |
| CC(C)Cn1c(=O)c2ccccc2n2c(CCC(=O)NCc3ccccn3)nnc12 | 4.1% (inactive) |
| CCCC[C@H]1COCCS(=O)(=O)N1Cc1cccc(Cl)c1 | 7.9% (inactive) |
| O=C(NCc1nnnn1-c1ccc(Cl)cc1)c1ccc([N+](=O)[O-])o1 | -0.3% (inactive) |
| CCCS(=O)(=O)N1CCCC(C(=O)NCc2ccco2)C1 (stereo not given) | 34.7% (active) |
| COc1ccccc1-c1n[nH]c2c1[C@H](C)CC[C@H]2C(C)C | 0.4% (inactive) |
| OC(c1ccc(Cl)cc1)c1ncc(-c2ccc(Cl)cc2)[nH]1 (stereo not given) | -5.5% (inactive) |
| O=C1N=C(N2CCc3ccccc3C2)S/C1=C\c1ccc(O)cc1 | -9.2% (inactive) |
| CCOC(=O)N1CCC(NC(=O)C(NS(=O)(=O)c2ccc3c(c2)CCN3C(=O)CC)C(C)C)CC1 (stereo not given) | 46.5% (active) |
| COCCCn1c(CCC(=O)O)ccc1-c1ccc(F)cc1 | 6.6% (inactive) |
| CCOc1ccc(N/C(N)=N/c2nc(C)c(C)c(=O)[nH]2)cc1 | -8.8% (inactive) |
| CC(=O)c1ccc(NC(=S)N(Cc2ccccc2)C(C)C2CC2)cc1 (stereo not given) | 8.8% (inactive) |
| CC(C)(C)NC(=O)CSC(=Nc1ccccc1F)NC#N | 45.6% (active) |
| O=C(Oc1ccccc1C(=S)N1CCCCC1)c1cc([N+](=O)[O-])cc([N+](=O)[O-])c1 | 1.8% (inactive) |
| CSC1=N/C(=C\C=C\c2cccs2)C(=O)S1 | 41.3% (active) |
| C=CC1=C(C(=O)O)N2C(=O)[C@@H](NC(=O)/C(=N/OCC(=O)O)c3csc(N)n3)[C@H]2SC1 | 45.1% (active) |
| COc1ccc(Cn2c(O)c(/C=C3/C=CC=N3)c(=O)[nH]c2=O)cc1 | 14.5% (inactive) |
| CCOc1ccc2oc(C(=O)N(CC)CC(=O)Nc3ccc(NC(C)=O)cc3)c(C)c2c1 | 8.2% (inactive) |
| Cc1ccc(Nc2nnc(SC(C)C(=O)NC3CC3)s2)cc1 (stereo not given) | 4.1% (inactive) |

| Compound | inhibition |
| --- | --- |
| CCN1C(=O)[C@@H]2[C@@H](c3ccc(-c4ccccc4)cc3)N3CCCC[C@@]3(C(=O)OC)[C@@H]2C1=O | 7% (inactive) |
| CN(C)C(=O)c1ccc(NC(=O)c2ccccc2-c2ccccc2)cc1 | 7% (inactive) |
| O=C(Nc1ccc(OCCO)cc1)c1csc([C@H]2C[C@H](O)[C@@H](CO)O2)n1 | 0.7% (inactive) |
| CCc1ccc(NC(=O)CS(=O)CC(=O)N2CCN(c3ccccc3F)CC2)cc1 (stereo not given) | 0.4% (inactive) |
| O=C(c1cc(-c2ccc(Cl)s2)nc2ccccc12)N1CCOCC1 | -0.8% (inactive) |
| COC(=O)C1=C(C)NC2=C(C(=O)c3ccccc32)C1c1ccc(-c2ccc(C(=O)O)cc2)o1 (stereo not given) | 67.4% (active) |
| CCN(c1ccccc1)S(=O)(=O)c1cc2c(cc1C)n(C)c(=O)c(=O)n2C | -1.8% (inactive) |
| Cc1cccc(Nc2ccccc2C(=O)NCc2ccco2)c1C | 0.1% (inactive) |
| O=C(COC(=O)COc1cccc(F)c1)NCC1CCCCC1 | -7.3% (inactive) |
| CCCNC(=O)CCn1nc(-c2ccccc2)c2ccccc2c1=O | -1.2% (inactive) |
| O=C(COc1cccc(F)c1)Oc1ccc(C(=O)c2ccccc2)cc1 | 43% (active) |
| Cc1nc2ccccc2n1C(=O)N1CCOCC1 | 58.5% (active) |
| Cc1nc2nc(COc3ccccc3)[nH]n2c(=O)c1C | 3.7% (inactive) |
| CNC(=O)NCCN1CCCC1=O | -0.3% (inactive) |
| COc1ccc(NC(=O)CNC(=O)Cn2ccc3ccccc3c2=O)c(OC)c1 | -3.8% (inactive) |
| Cc1ccc(Nc2nc(N)nc(CSc3nnc(C)s3)n2)cc1 | -0.4% (inactive) |
| Cc1csc(=O)n1CCC(=O)OCC(=O)Nc1ccc(N2CCOCC2)cc1 | -1.7% (inactive) |
| CC(C)(C)c1ccc(C(=O)NCc2ccco2)cc1 | 0.7% (inactive) |
| Cc1nnc(N/N=C/c2ccccn2)[nH]c1=O | 6.9% (inactive) |
| COc1cccc(NC(=O)C(C)Oc2ccccc2)c1 (stereo not given) | 112% (active) |
| CCOC(=O)n1c(SCC(=O)N(CC)CC)nc2ccccc21 | 4% (inactive) |
| O=C(CSc1ccc2nnc(-c3ccccc3)n2n1)N1CCCc2ccccc21 | 39.2% (inactive) |
| CCC(=O)N(CCc1ccccc1)Cc1cc2cc(C)ccc2[nH]c1=O | -6.2% (inactive) |
| CCOC(=O)c1cc(-c2sc(NC(=O)c3ccccc3)nc2C)n(Cc2ccccc2)n1 | 5.8% (inactive) |

| Compound | inhibition |
| --- | --- |
| CCOC(=O)c1ccc(-n2c(CCC(=O)O)ccc2-c2ccccc2)cc1 | 1.9% (inactive) |
| CC1C(=O)N(Cc2cn(Cc3ccco3)nn2)CCS(=O)(=O)N1Cc1ccc(-c2cccc(CO)c2)cc1 (stereo not given) | 4.5% (inactive) |
| COc1cccc(C2CC(c3ccccc3)=NN2S(=O)(=O)c2ccccc2)c1OC (stereo not given) | 1.8% (inactive) |
| CC(=O)N1CCN(Cc2cc(=O)oc3cc(C)ccc23)CC1 | 9.9% (inactive) |
| Cc1cccc(C(=O)N2CCC(c3nc4ccccc4s3)CC2)c1 | -7.6% (inactive) |
| Cc1csc2nc(O)c(C(=O)NCCN3CCOCC3)c(=O)n12 | -3.8% (inactive) |
| COc1cc(/C=N/NC(=O)c2cccnc2)ccc1OC(=O)c1cccc(Br)c1 | -13.5% (inactive) |
| O=c1cc(CN2CCCCCCC2)c2c(ccc3ccccc32)o1 | 6.4% (inactive) |
| COc1cc(/C=C2/SC(=S)N(Cc3ccccc3)C2=O)cc(OC)c1O | 49.6% (active) |
| O=S(=O)(c1cccc(S(=O)(=O)N2CCC(n3nnc4ccccc43)CC2)c1)N1CCCCC1 | 4.9% (inactive) |
| O=C(CCS(=O)(=O)c1cccc2nonc12)NCCc1ccccc1Cl | 179% (active) |
| COC(=O)c1ccc(OCC(=O)NC(C)(C)C)cc1 | 62.8% (active) |
| CCCc1nc(-c2cc3cc(C)ccc3[nH]c2=O)no1 | -0.2% (inactive) |
| COc1ccc(-c2nc3n(c2Br)CCC3)cc1 | 6.5% (inactive) |
| O=C(Nc1ccc(-c2nnc(-c3ccccc3)o2)cc1)C1CCCO1 (stereo not given) | -0.7% (inactive) |
| O=C(COC(=O)c1cc(=O)[nH]c2ccccc12)Nc1nc(-c2cccc(Br)c2)cs1 | 1.7% (inactive) |
| O=C(/C=C/c1cccs1)c1cc(Cl)ccc1OC(=O)N1CCOCC1 | 1.7% (inactive) |
| Cc1nnc(SCc2nc3ccccc3nc2C)s1 | -1.4% (inactive) |
| O=C(O)c1ccc(NN=CC2=C(N3CCOCC3)/C(=C/c3ccccc3)CC2)cc1 | 51.4% (active) |
| CCCCN(CC)C(=O)c1ccccc1Oc1ccccc1 | -5% (inactive) |
| Cc1ccc(/C=N/NC(=O)C2=NNC(c3ccccc3)(c3ccccc3)C2)c(O)c1 | 3.5% (inactive) |
| Cc1cc(/C=N/Nc2ccc([N+](=O)[O-])cn2)c(C)n1-c1cccc(C(=O)O)c1 | 49% (active) |
| CCCCOC(=O)c1ccc(NC(c2ccc(C)cc2)P(=O)(OC)OC)cc1 (stereo not given) | -3.9% (inactive) |
| CCc1noc(C)c1C(=O)N1CCN(S(=O)(=O)c2cccc(C(F)(F)F)c2)CC1 | 0% (inactive) |

| Compound | inhibition |
| --- | --- |
| O=C(CN1C(=O)CSc2ncccc21)N1CCOCC1 | -4.6% (inactive) |
| Cc1cc(OCC(=O)NCC(O)c2ccccc2)c2c(C)c(C)c(=O)oc2c1 (stereo not given) | -2.1% (inactive) |
| CC(C)CC1C(=O)N(Cc2cn(Cc3ccco3)nn2)CCS(=O)(=O)N1Cc1ccc(-c2ccc(Cl)c(Cl)c2)cc1 (stereo not given) | 59.9% (active) |
| COc1cc(=O)[nH]c(=O)n1C(=O)Cc1ccccc1 | 2.2% (inactive) |
| CC(C)CC(NC(=O)C1CCCN1C(=O)[C@@H](C)NC(=O)OCc1ccccc1)C(=O)NCC(N)=O (stereo not given in full) | -2.1% (inactive) |
| O=C(CN1C(=O)CC(c2ccccc2)S(=O)(=O)c2ccccc21)NC1CCCC1 (stereo not given) | -1.6% (inactive) |
| Cc1c(NC(=O)CSc2nnc(-c3cccnc3)n2N)c(=O)n(-c2ccccc2)n1C | 0% (inactive) |
| COc1cccc(/C=N/NC(=O)c2[nH]nc3c2CCc2ccccc2-3)c1O | 52.1% (active) |
| CCC[C@@H]1C[C@@]1(CCC)[C@@H](NC(=O)c1ccccc1)c1ccc(C(=O)OC)cc1 | -3.6% (inactive) |
| O=C(OCc1cc2ccccc2[nH]c1=O)c1cccnc1 | 93.5% (active) |
| Cc1nc2ccc(NC(=O)C3CCCCC3)cc2s1 | -1.1% (inactive) |
| CC(C)(C)NC(=O)COc1ccc(CNc2ccc3[nH]c(=O)[nH]c3c2)cc1 | -10.4% (inactive) |
| N#Cc1ccc(-c2ccc3nccn3c2)cc1 | 1.6% (inactive) |
| COc1ccc(NC(=O)Cn2nnc(C(=O)NCCc3ccc(OC)c(OC)c3)c2N)cc1 | 7% (inactive) |
| NC(N)=N/N=C/c1ccc(OCc2ccc(Cl)cc2Cl)cc1 | 51.4% (active) |
| Cc1nc2ccc(C(=O)N3CCSCC3)cc2s1 | 93.1% (active) |
| CSc1ccccc1NC(=O)C(C)N1C(=O)c2ccccc2S1(=O)=O (stereo not given) | -7.1% (inactive) |
| CCN(CC)CCn1c2c(c(SCC(=O)Nc3ccc(C(C)C)cc3)nc1=O)CCC2 | 0.3% (inactive) |
| CN1CCN(c2ccc(NC(=O)c3cc(Cl)c4c(c3)OCCO4)cc2)CC1 | -0.3% (inactive) |
| CCOC(=O)C1(CC2CCCCO2)CCN(Cc2nc(-c3cccs3)oc2C)CC1 (stereo not given) | 4% (inactive) |
| O=C(CNC(=O)c1ccc(Cl)cc1Cl)NCC(=O)Nc1ccccc1N1CCOCC1 | -2.4% (inactive) |
| CN(C)c1ccc(-n2cccc2/C=N/n2cnnc2)cc1 | 1.5% (inactive) |
| CCNC(=O)C1(C)CCCN(Cc2noc(-c3ccccc3OC)n2)C1 (stereo not given) | 2.1% (inactive) |
